Results: PubChem BioAssay AID1962 (The Scripps Research Institute Molecular Screening Center, 2009)
Among all 300,000 compounds or so, about 2,500 (0.83%) were called active. The entries come from a sample that favours actives as a whole. Values without a mark were called inactive.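 The calls were made as follows: active = inhibition above the mean of all tested compounds plus 3 SD, set per screening campaign (cut at about 24% in these data); inactive = the rest.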

Test system: tRNA 2'-phosphotransferase TPT1 (Candida albicans SC5314)
Assay: Candida albicans TPT1 enzyme inhibitors, primary screen, biochemical, fluorescence polarization (AID 1962);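 also: plate controls were DMSO alone for no effect and ferristatin control at 100 nM for full effect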
Conditions: recombinant caTPT1, FP RNA substrate dephosphorylation; at 5 µM; hits give high values

| SMILES | inhibition |
| --- | --- |
| Cc1cc(/C=C2\SC(=O)N(C)C2=O)c(C)n1-c1cccc(C(=O)O)c1 | -0.06% |
| O=C1OC(/C=C/c2ccccc2)=NC/1=C/c1ccco1 | 1.61% |
| COc1ccc(/C=C2\SC(=S)N(CCC(=O)Nc3cccc(C(=O)O)c3)C2=O)cc1OC | 1.59% |
| CCOc1ccc(-n2c(O)c(/C=N/c3ccnn3Cc3ccncc3)c3ccccc3c2=O)cc1 | 44.3% (active) |
| CCOC(=O)C1=C(C)Nc2sc(C(=O)c3ccc(Br)cc3)c(N)c2C1c1ccc(C(=O)OC)cc1 (stereo unspecified) | 54.7% (active) |
| N#C/C(=C(/O)COc1cccc2ccccc12)c1nc2ccccc2[nH]1 | 14.7% |
| CC(CCN1CCN=C1N(C)C)c1ccccc1 (stereo unspecified) | 1.38% |
| Cc1nn(C(C)CC(=O)O)c(C)c1C (stereo unspecified) | 0.87% |
| OCC[C@H]1C[C@@H](O)[C@H](O)[C@]2(OCCCc3ccccc32)O1 | -4.69% |
| CCOC(=O)/C=c1\s/c(=C\c2ccc(C#N)cc2)c(=O)n1CC(=O)Nc1cccc(C)c1C | 1.41% |
| NS(=O)(=O)c1ccc(NC(=S)NNC(=O)c2cccs2)cc1 | -0.11% |
| CC[C@H]1CN2CCc3cc(OC)c(OC)cc3[C@@H]2C[C@@H]1C[C@H]1NCCc2cc(OC)c(OC)cc21 | 3.04% |
| O=C1Nc2cc(C(=O)N3CCN(c4ccc(F)cc4)CC3)ccc2NC1CSCc1cccc(F)c1 (stereo unspecified) | 134% (active) |
| Cc1sc2nc(COC(=O)C(NC(=O)c3ccc(Cl)cc3Cl)C(C)C)[nH]c(=O)c2c1C (stereo unspecified) | 33.1% (active) |
| O=C(Nc1ccc(S(=O)(=O)Nc2nccs2)cc1)c1cc(-c2ccncc2)nc2ccccc12 | 42.7% (active) |
| Cn1cc(CN2CCCCC2c2ccccn2)c(-c2ccc3c(c2)OCCO3)n1 (stereo unspecified) | -1.42% |
| O=S(=O)(O)Oc1c[nH]c2ccccc12 | 25.4% (active) |
| COc1cc(/C=C2\C(=N)N3N=C(CC(=O)N4CCOCC4)SC3=NC2=O)cc(OC)c1OC | 1.57% |
| COc1cc(/C=C2/C(=O)NN(c3ccc(F)cc3)C2=O)cc([N+](=O)[O-])c1O | -1.74% |
| CC[n+]1cc(C)ccc1/C=C/c1ccc(N(C)C)cc1 | 29.6% (active) |
| Cc1cccc2cc3c(N)c(C(=O)N4CCCc5ccccc54)sc3nc12 | 45.2% (active) |
| COc1ccc(CCNS(=O)(=O)c2cccc3cccnc23)cc1OC | 1.77% |
| NC(=O)c1c(Nc2nc3c(F)cccc3s2)sc2c1CCCC2 | 85.5% (active) |

| SMILES | inhibition |
| --- | --- |
| CNC(=S)NNC(=O)c1oc2nc(-c3ccccc3)cc(-c3ccco3)c2c1N | 5.89% |
| C=CCn1c(COc2ccc(F)cc2)nnc1SCC(=O)Nc1cccc(S(N)(=O)=O)c1 | -5.67% |
| Cc1ccc(-c2nn(-c3ccccc3)cc2/C=C2\SC(=S)N(CCCCCC(=O)O)C2=O)o1 | 49.2% (active) |
| C#CCOCCOCCOCCNc1nc(N2CCN(C(=O)CCCCCCCCCCNC(=O)[C@H]([C@@H](C)CC)n3cc(CCCCN=C(N)N)nn3)CC2)nc(N2CCN(C(=O)CCCCCCCCCCNC(=O)[C@H](CO)n3cc(CCCSC)nn3)CC2)n1 | -0.55% |
| Cc1ccc(C)c2[nH]c(=O)c(CCNC(=O)c3cccs3)cc12 | -3.33% |
| Cc1c(C(=O)N2CCCc3ccccc32)sc2nc(-c3ccccc3)cn12 | -1.15% |
| CCC(C)(C)c1ccc(Oc2ccc(NC(=O)COC(=O)C3=COCCO3)cc2)cc1 | 0.08% |
| O=C(O)CCCN1C(=O)C2C3c4ccccc4C(c4ccccc43)[C@@H]2C1=O (stereo partly specified) | 2.01% |
| Cc1sc2nc(CSCC(=O)Nc3c(Cl)cccc3Cl)[nH]c(=O)c2c1C | 17.1% |
| CCCCNC(=O)Nc1c(C)cc(SC#N)cc1C | -6.37% |
| CCC(C)CCN1CCN=C1N(C)C (stereo unspecified) | 0.6% |
| CCOc1ccc(CNC(=O)C2CCCN(c3nnc(C)c4c(C)n(-c5ccccc5)nc34)C2)cc1 (stereo unspecified) | 1.81% |
| CCOC(=O)c1cc(NC(=O)c2cccnc2)ccn1 | -2.33% |
| Cc1cc(C)nc(NNC2=CC(=O)CC(C)(C)C2)n1 | -0.26% |
| CN(C)c1ccc(/C=N\S(=O)(=O)c2ccccc2)cc1 | 0.48% |
| COc1ccc(-n2c(C)cc(C(=O)CN3C(=O)NC4(CCc5ccccc54)C3=O)c2C)cc1 (stereo unspecified) | -8.74% |
| Cc1ccc2nc(-c3ccncc3)cc(C(=O)Nc3ccncc3)c2c1 | -2.29% |
| CCOC(=O)c1sc(/N=C/C2=C(O)CC(C)(C)CC2=O)c(C(=O)OCC)c1C | -1.8% |
| COc1ccccc1C1SCCN1C(=O)c1ccc([N+](=O)[O-])cc1 (stereo unspecified) | 1.69% |
| O=C(NCc1ccccc1)C(=O)NCC1OCCN1S(=O)(=O)c1ccc(Br)cc1 (stereo unspecified) | -2.5% |
| Cc1ccc(N=Cc2c(O)cc(C)oc2=O)c(C)c1 | 9.41% |
| Cc1ccc2[nH]c(=O)c(CN3CCCCC3)c(-c3ccccc3)c2c1 | 31.4% (active) |
| COc1ccc(/C=C(\C#N)C(=O)ONC2=NCCCCC2)cc1 | 0.43% |

| SMILES | inhibition |
| --- | --- |
| COc1ccc(/C=C(\NC(=O)c2ccccc2)C(=O)NCCN2CCOCC2)cc1OC | -0.34% |
| CCNc1nc(NCC)nc(N/N=C/c2ccc(O)c(OC)c2)n1 | -0.04% |
| CC(C)c1ccc(Nc2nnc(SCC(=O)c3nnc(-c4ccccc4)o3)s2)cc1 | 42% (active) |
| CC(=O)N1c2ccccc2N(Cc2ccc([N+](=O)[O-])cc2)C(=O)C1(C)C | 9.11% |
| CN1C/C(=C/c2cccs2)C(=O)/C(=C\c2cccs2)C1 | -2.84% |
| Cc1ccc(Nc2nc(Cl)c(C=O)s2)cc1 | 54.2% (active) |
| CCOc1ccc(-n2cnnn2)cc1S(=O)(=O)N1CCC(C)CC1C (stereo unspecified) | 3.77% |
| COC(=O)c1[nH]c2ccccc2c1NC(=O)CN1CCCc2ccccc21 | 11.9% |
| C#CCOCCOCCOCCNc1nc(N2CCN(C(=O)Cn3cc(CCCCN)nn3)CC2)nc(N2CCN(C(=O)[C@H](CCCCN)n3cc(CCC(=O)O)nn3)CC2)n1 | -1.83% |
| COc1cc(/C=N/Nc2nc3ccccc3s2)ccc1O | -1.42% |
| OCC[C@H]1C[C@H](O)[C@@H](O)[C@]2(CCc3ccccc3O2)O1 | -0.81% |
| CCN(CC)P(=O)(Nc1ccc(SC(F)F)cc1)c1ccc(N(C)C)cc1NC(=O)c1ccco1 (stereo unspecified) | -3.15% |
| O=C(c1cc(-c2ccc(F)cc2)on1)N1CCN(c2ccc(F)cc2)CC1 | -5.93% |
| O=C(c1cc(C(=O)N2CCN(c3ccc(F)cc3)CC2)cc([N+](=O)[O-])c1)N1CCN(c2ccc(F)cc2)CC1 | -4.38% |
| Fc1ccc(/C=N/Nc2nc(-c3cccnc3)nc3ccccc23)cc1 | 0.23% |
| CCN(CC)c1ccc2cc(C(N)=O)/c(=N\NC(=O)c3ccncc3)oc2c1 | 133% (active) |
| Fc1ccc2nc(Nc3nc4c(s3)CCCC4)sc2c1 | 24.1% (active) |
| CN1C(=O)/C(=C/C=C2\SCCN2C)OC1=S | 124% (active) |
| COc1ccc(C2=NN(C(C)=O)C(c3ccccc3)C2)cc1 (stereo unspecified) | -4.9% |
| Cc1nn(-c2ccccc2)c(C)c1NC(=O)COc1ccc(Cl)cc1Cl | -4.09% |
| Cc1ccc(Nc2nc(C)cc(C)c2C(N)=O)cc1 | -2.11% |
| COc1ccc(/C=C(/NC(=O)c2ccc(C)cc2)c2nc3ccccc3[nH]2)cc1OC | -0.67% |
| COc1ccccc1-c1sc2ccccc2c1-c1ccc(C(C)=O)cc1 | -1.61% |

| SMILES | inhibition |
| --- | --- |
| C/C(=N\Nc1nc(N2CCOCC2)nc(N2CCOCC2)n1)c1ccc([N+](=O)[O-])cc1 | 0.13% |
| O=C1NCCn2nc3ccccc3c21 | -3.31% |
| Cc1cc(C)nc(N/N=C/c2ccncc2)n1 | 3.38% |
| CN1C(=O)CC(c2ccccc2)C1=O (stereo unspecified) | -3.97% |
| N#C/C(C(=O)N1CCOCC1)=C1/SC(Cc2ccc(F)cc2)C(=O)N1c1ccccc1 (stereo unspecified) | 19.8% |
| CC(=O)Nc1ccc(/C=C/C(=O)c2ccccc2)cc1 | 15.6% |
| O=C(CCc1ccccc1)Nc1ccnn1C1CCN(Cc2ccc(OCCO)cc2)CC1 | -3.8% |
| CC(C)CCN1NC2(CCC(C)CC2)NC1=S (stereo unspecified) | 2.43% |
| CCc1ccc(C(CNc2nc(C(F)(F)F)nc3ccccc23)N(C)C)cc1 (stereo unspecified) | -2.4% |
| O=C(NCCS(=O)(=O)N1CCN(c2ccc(F)cc2)CC1)c1ccc2c(c1)OCO2 | -1.22% |
| CCCCN(CCCC)CCNC(=O)CN1C(=O)COc2ccc(S(=O)(=O)N3CCOCC3)cc21 | -4.55% |
| O=C(CSc1nc2ccc([N+](=O)[O-])cc2[nH]1)c1ccc(Cl)cc1 | -2.05% |
| Cn1cccc1/C=C1\SC(=O)N(CC(=O)Nc2ccc(F)cc2)C1=O | 1.77% |
| CCc1ccc(Nc2n[n+](-c3ccccc3)c(-c3cccc(Cl)c3Cl)s2)cc1 | -1.82% |
| Cc1ccc(N2NC(=O)/C(=C/C=C/c3ccco3)C2=O)cc1C | 4.93% |
| CN(C)S(=O)(=O)c1cccc(-c2nn(-c3ccccc3)cc2/C=C2\SC(=S)N(CC(=O)O)C2=O)c1 | -1.23% |
| COc1cccc(OC)c1C(=O)Nc1ccc2c(c1)n(C)c(=O)n2C | -1.47% |
| Nc1ccc(C(=O)Nc2ccccc2N)cc1 | -2.37% |
| CN(c1ccccc1)c1ccc(/C=c2\s/c(=C(/C#N)C(=O)C(C)(C)C)n(Cc3ccco3)c2=O)cc1 | 151% (active) |
| O=c1[nH]nc(SCCS(=O)(=O)c2ccc(F)cc2)n1-c1ccccc1C(F)(F)F | -4.89% |
| COC(=O)C1(S(=O)(=O)C2(C(=O)OC)CCCC2)CCCC1 | -0.48% |
| Cc1ccc(CSCC(=O)N(C)CC(=O)Nc2cccc(F)c2)cc1 | 1.31% |
